Data reported in PubChem BioAssay (EPA / NIEHS).
Results filed as inconclusive are left out. Active and inactive are the calls of the source. The calls were made as follows: active = hit-call score of the fitted dose curve at least 0.9, where 1 is the maximum; inconclusive = response in the unintended direction; inactive = score below 0.9.

How the values were obtained:
[1] = biological target: human Ephrin type-A Receptor 1 (EphA1), EPHA1 (gene 2041) (UniProt P21709); experiment: NVS_ENZ_hEphA1: NovaScreen (NVS) Enzymatic Assay for human Ephrin type-A Receptor 1 (EphA1) (AID 2283158);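 also: activity is signal loss versus DMSO meaning EphA1 kinase inhibition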
Method in brief: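 Biochemical kinase assay run cell-free; 1 h incubation; readout is fluorescence with mobility-shift separation of product. Concentration-response up to 50 uM for actives from a 25 uM screen.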

[2] = biological target: D(1A) dopamine receptor (Homo sapiens) (UniProt P21728); experiment: NVS_GPCR_hDRD1: NovaScreen (NVS) G Protein-Coupled Receptor Assay for human Dopamine Receptor D1 (DRD1) (AID 2283269)
Method in brief: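 Radioligand displacement binding on membranes/protein extracted from HEK293 expressing human D1, cell-free; read 1 h after dosing by filter-based scintillation counting. Primary screen in duplicate at 25 uM, actives followed up in concentration series; signal loss versus DMSO baseline.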

[3] = biological target: human CYP2C9, CYP2C9 (gene 1559) (UniProt P11712); experiment: NVS_ADME_hCYP2C9: NovaScreen (NVS) CYP450-related Enzyme Activity (ADME) Assay for human CYP2C9 (AID 2283108)
Method in brief: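 Cell-free assay of recombinant human CYP2C9 produced in Sf9 cells, with enzyme activity read by fluorescence intensity 0.75 h after compound addition. Loss of signal versus an acetonitrile negative control indicates inhibition. Primary screen used 10 uM in duplicate; actives were retested in concentration series.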

[4] = biological target: Cytochrome P450 2C19 (Homo sapiens) (UniProt P33261); experiment: NVS_ADME_hCYP2C19: NovaScreen (NVS) CYP450-related Enzyme Activity (ADME) Assay for human CYP2C19 (AID 2283113);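 also: potency for inhibition seen as loss of fluorescent signal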
Method in brief: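 Chemicals first screened in duplicate at 10 uM against recombinant human enzyme produced in insect cells; confirmed actives then run as concentration series. Fluorogenic substrate turnover read by fluorescence after 1 h, normalised to acetonitrile.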

[5] = biological target: human Matrix Metalloproteinase-9 (MMP9), MMP9 (gene 4318) (UniProt P14780); experiment: NVS_ENZ_hMMP9: NovaScreen (NVS) Enzymatic Assay for human Matrix Metalloproteinase-9 (MMP9) (AID 2283190);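 also: cell-free recombinant MMP9 protease activity read by fluorescent substrate signal; active means inhibition seen as loss of fluorescence signal versus DMSO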
Method in brief: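 Cell-free recombinant MMP9 enzyme activity measured by fluorescence intensity 1 h after dosing. Primary screen in duplicate at 25 uM, actives followed in concentration series; loss of signal relative to DMSO.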

[6] = biological target: sheep Cyclooxygenase-1 (Cox1), PTGS1 (gene 443551) (UniProt P05979); experiment: NVS_ENZ_oCOX1: NovaScreen (NVS) Enzymatic Assay for sheep Cyclooxygenase-1 (Cox1) (AID 2283239);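 also: actives reduce cyclooxygenase activity so potencies are for inhibitors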
Method in brief: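 Native ovine seminal vesicle protein serves as enzyme source in this biochemical assay. Colorimetric signal is recorded 0.66 h after chemical addition, and decreases versus the DMSO control define activity.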

[7] = biological target: guinea pig Opioid, Kappa 1 Receptor (OpiateK), OPRK1 (gene 100135587) (UniProt P41144); experiment: NVS_GPCR_gOpiateK: NovaScreen (NVS) G Protein-Coupled Receptor Assay for guinea pig Opioid, Kappa 1 Receptor (OpiateK) (AID 2283252);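 also: radioligand displacement from kappa opioid receptor in guinea pig cerebellar membranes; active means reduced radioligand binding relative to DMSO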
Method in brief: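 Guinea pig cerebellar membranes were incubated with a radioligand for 2 h after compound addition; bound radioactivity was read by filter-based scintillation counting. Loss of specific binding relative to DMSO baseline defined activity; primary screen at 25 uM in duplicate.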

[8] = biological target: human CYP19A1, CYP19A1 (gene 1588) (UniProt P11511); experiment: NVS_ADME_hCYP19A1: NovaScreen (NVS) CYP450-related Enzyme Activity (ADME) Assay for human CYP19A1 (AID 2283098)
Method in brief: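 Cell-free enzyme assay with recombinant protein and a specific fluorogenic substrate, read by fluorescence intensity 0.5 h after dosing. Primary screen ran in duplicate at 10 uM; actives were retested in concentration series. Loss of signal versus acetonitrile baseline.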

[9] = biological target: human CYP2D6, CYP2D6 (gene 1565) (UniProt P10635); experiment: NVS_ADME_hCYP2D6: NovaScreen (NVS) CYP450-related Enzyme Activity (ADME) Assay for human CYP2D6 (AID 2283107)
Method in brief: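 Compounds were first tested in duplicate at 10 uM against recombinant enzyme produced in insect cells, with substrate turnover measured by fluorescence after 1 hour. Decreased signal, referenced to acetonitrile vehicle, was taken as reduced enzyme activity. Active chemicals went on to concentration-response testing.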

[10] = biological target: human Beta-secretase (BACE), BACE1 (gene 23621) (UniProt P56817); experiment: NVS_ENZ_hBACE: NovaScreen (NVS) Enzymatic Assay for human Beta-secretase (BACE) (AID 2283140);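 also: hits are inhibitors that reduce fluorescent substrate signal versus DMSO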
Method in brief: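 Cell-free assay of recombinant Sf9-expressed human BACE with fluorescent substrate, read by fluorescence intensity after 1 h. Primary screen in duplicate at 25 uM; actives then run in concentration series; loss of signal relative to DMSO.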

[11] = biological target: human Dual Specificity Protein Phosphatase 3 (DUSP3), DUSP3 (gene 1845) (UniProt P51452); experiment: NVS_ENZ_hDUSP3: NovaScreen (NVS) Enzymatic Assay for human Dual Specificity Protein Phosphatase 3 (DUSP3) (AID 2283152);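 also: phosphatase activity of recombinant human DUSP3 on a fluorogenic substrate without cells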
Method in brief: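 Cell-free assay with recombinant human DUSP3 and fluorogenic substrate, read by fluorescence intensity. Primary screen ran duplicate at 25 uM; actives followed up in concentration series; loss of signal versus DMSO scored.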

[12] = biological target: human Phosphodiesterase 10 (PDE10), PDE10A (gene 10846) (UniProt Q9Y233); experiment: NVS_ENZ_hPDE10: NovaScreen (NVS) Enzymatic Assay for human Phosphodiesterase 10 (PDE10) (AID 2283195)
Method in brief: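 Fluorescence/mobility-shift readout of PDE10A enzyme activity, taken 1 h post-dosing. Primary screen in duplicate at 25 uM; actives (e.g. ≥30% inhibition) retested as singleton concentration-response, top concentration 50 uM.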

[13] = biological target: human Phosphoinositide 3-kinase alpha (PI3Ka), PIK3CA (gene 5290) (UniProt P42336); experiment: NVS_ENZ_hPI3Ka: NovaScreen (NVS) Enzymatic Assay for human Phosphoinositide 3-kinase alpha (PI3Ka) (AID 2283196)
Method in brief: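 Recombinant human PI3Kα with fluorescent substrate, 1 h, product separated by electrophoretic mobility shift; 25 uM duplicate screen, hits (e.g., 30% inhibition) retested singly up to 50 uM; loss of signal vs DMSO.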

[14] = biological target: human Vascular Endothelial Growth Factor Receptor 1 (VEGFR1), FLT1 (gene 2321) (UniProt P17948); experiment: NVS_ENZ_hVEGFR1: NovaScreen (NVS) Enzymatic Assay for human Vascular Endothelial Growth Factor Receptor 1 (VEGFR1) (AID 2283226)
Method in brief: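 Cell-free assay of recombinant human VEGFR1 kinase with substrate, measured 1 h after dosing; fluorescence with electrophoretic mobility-shift separation of substrate and product, referenced to DMSO; primary screen at 25 uM in duplicate, actives then run in concentration series.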

[15] = biological target: human Adenosine A2a Receptor (AdoRA2a), ADORA2A (gene 135) (UniProt P29274); experiment: NVS_GPCR_hAdoRA2a: NovaScreen (NVS) G Protein-Coupled Receptor Assay for human Adenosine A2a Receptor (AdoRA2a) (AID 2283256)
Method in brief: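 Radioligand displacement on HEK293-derived membrane protein, cell-free; filter-based scintillation counting 1.5 hours after dosing, loss of signal vs DMSO. Single-point duplicate screen at 25 uM, actives retested in concentration series.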

[16] = biological target: Muscarinic acetylcholine receptor M2 (Homo sapiens) (UniProt P08172); experiment: NVS_GPCR_hM2: NovaScreen (NVS) G Protein-Coupled Receptor Assay for human Muscarinic, M2 Receptor (AID 2283273)
Method in brief: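 Cell-free radioligand binding using membranes from CHO cells expressing the receptor; filter-based scintillation counting after 1 hour of compound exposure. Loss of specific binding relative to DMSO baseline; primary screen at 25 uM in duplicate, actives then run in concentration series.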

[17] = biological target: human Neurokinin, NK2 Receptor, TACR2 (gene 6865) (UniProt P21452); experiment: NVS_GPCR_hNK2: NovaScreen (NVS) G Protein-Coupled Receptor Assay for human Neurokinin, NK2 Receptor (AID 2283278);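 also: actives reduce bound radioligand signal relative to DMSO baseline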
Method in brief: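 Radioligand binding on membranes from CHO cells expressing receptor, filter-based scintillation read 4 h after dosing. Initial duplicate screen at 25 uM, actives in concentration series; loss of signal versus DMSO.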

[18] = biological target: human Caspase 5 (CASP5), CASP5 (gene 838) (UniProt P51878); experiment: NVS_ENZ_hCASP5: NovaScreen (NVS) Enzymatic Assay for human Caspase 5 (CASP5) (AID 2283137)
Method in brief: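 Recombinant human caspase 5 expressed in E. coli, fluorogenic substrate, fluorescence read 2 h after dosing. Single-point 25 uM duplicate screen, then concentration-response to maximum 50 uM for actives; DMSO baseline.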

Sequence of human CYP19A1, CYP19A1 (gene 1588) (P11511 whole entry, looked up): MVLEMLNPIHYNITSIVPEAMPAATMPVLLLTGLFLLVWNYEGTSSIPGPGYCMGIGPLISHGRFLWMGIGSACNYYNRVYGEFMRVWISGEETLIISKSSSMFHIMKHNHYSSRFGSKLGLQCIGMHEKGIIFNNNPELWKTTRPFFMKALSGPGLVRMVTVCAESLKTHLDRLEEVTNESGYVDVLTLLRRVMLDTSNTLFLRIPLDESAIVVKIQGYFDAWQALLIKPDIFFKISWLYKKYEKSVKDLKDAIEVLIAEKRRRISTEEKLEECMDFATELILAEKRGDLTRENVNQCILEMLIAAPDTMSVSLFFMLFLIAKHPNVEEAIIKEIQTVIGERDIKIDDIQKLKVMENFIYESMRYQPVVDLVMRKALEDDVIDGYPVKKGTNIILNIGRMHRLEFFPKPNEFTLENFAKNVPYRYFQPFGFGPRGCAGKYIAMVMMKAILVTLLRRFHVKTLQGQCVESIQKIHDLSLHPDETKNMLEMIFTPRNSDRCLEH
Sequence of sheep Cyclooxygenase-1 (Cox1), PTGS1 (gene 443551) (P05979 whole entry, looked up): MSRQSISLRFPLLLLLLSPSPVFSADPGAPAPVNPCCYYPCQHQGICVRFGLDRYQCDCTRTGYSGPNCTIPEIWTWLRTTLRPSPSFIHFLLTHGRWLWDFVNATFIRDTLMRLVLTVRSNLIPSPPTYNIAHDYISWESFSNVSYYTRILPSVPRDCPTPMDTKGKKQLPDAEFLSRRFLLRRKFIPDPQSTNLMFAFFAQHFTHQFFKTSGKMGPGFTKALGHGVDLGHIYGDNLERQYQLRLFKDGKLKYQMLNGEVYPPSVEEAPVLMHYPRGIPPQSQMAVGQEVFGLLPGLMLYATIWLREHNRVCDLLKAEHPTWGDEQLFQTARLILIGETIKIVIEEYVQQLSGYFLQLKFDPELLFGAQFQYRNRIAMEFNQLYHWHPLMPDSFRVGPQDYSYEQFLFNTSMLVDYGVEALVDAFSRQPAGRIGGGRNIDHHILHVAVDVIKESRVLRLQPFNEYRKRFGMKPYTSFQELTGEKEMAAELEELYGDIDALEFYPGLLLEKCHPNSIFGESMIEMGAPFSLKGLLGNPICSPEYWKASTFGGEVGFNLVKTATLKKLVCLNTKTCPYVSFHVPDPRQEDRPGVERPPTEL
Sequence of human Ephrin type-A Receptor 1 (EphA1), EPHA1 (gene 2041) (P21709 whole entry, looked up): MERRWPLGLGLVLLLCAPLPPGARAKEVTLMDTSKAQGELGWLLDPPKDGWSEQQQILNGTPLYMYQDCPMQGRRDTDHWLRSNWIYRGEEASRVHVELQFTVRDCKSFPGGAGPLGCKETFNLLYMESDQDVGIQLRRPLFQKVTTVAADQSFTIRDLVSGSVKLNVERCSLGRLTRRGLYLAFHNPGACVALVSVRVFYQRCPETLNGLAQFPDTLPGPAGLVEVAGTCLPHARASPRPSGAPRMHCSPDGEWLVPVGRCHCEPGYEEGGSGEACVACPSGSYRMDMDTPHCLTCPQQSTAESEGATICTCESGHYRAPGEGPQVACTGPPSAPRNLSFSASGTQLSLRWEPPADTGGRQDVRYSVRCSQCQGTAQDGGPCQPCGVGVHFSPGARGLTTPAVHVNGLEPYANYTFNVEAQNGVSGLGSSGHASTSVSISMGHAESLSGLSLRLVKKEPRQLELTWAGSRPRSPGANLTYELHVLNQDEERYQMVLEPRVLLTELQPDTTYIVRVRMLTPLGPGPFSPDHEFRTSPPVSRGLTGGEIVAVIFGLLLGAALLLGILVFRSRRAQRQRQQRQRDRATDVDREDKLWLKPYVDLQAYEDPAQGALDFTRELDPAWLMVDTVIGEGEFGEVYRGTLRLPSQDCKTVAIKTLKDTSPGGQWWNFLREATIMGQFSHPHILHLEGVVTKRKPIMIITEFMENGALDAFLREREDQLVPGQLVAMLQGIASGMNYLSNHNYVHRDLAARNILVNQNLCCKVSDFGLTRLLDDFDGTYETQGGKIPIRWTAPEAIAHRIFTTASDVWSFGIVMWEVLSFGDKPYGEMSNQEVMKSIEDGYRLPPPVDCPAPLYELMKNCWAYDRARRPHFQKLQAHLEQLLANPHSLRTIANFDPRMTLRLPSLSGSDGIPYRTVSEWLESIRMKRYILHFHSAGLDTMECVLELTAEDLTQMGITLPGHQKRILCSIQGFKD
Sequence of human Matrix Metalloproteinase-9 (MMP9), MMP9 (gene 4318) (P14780 whole entry, looked up): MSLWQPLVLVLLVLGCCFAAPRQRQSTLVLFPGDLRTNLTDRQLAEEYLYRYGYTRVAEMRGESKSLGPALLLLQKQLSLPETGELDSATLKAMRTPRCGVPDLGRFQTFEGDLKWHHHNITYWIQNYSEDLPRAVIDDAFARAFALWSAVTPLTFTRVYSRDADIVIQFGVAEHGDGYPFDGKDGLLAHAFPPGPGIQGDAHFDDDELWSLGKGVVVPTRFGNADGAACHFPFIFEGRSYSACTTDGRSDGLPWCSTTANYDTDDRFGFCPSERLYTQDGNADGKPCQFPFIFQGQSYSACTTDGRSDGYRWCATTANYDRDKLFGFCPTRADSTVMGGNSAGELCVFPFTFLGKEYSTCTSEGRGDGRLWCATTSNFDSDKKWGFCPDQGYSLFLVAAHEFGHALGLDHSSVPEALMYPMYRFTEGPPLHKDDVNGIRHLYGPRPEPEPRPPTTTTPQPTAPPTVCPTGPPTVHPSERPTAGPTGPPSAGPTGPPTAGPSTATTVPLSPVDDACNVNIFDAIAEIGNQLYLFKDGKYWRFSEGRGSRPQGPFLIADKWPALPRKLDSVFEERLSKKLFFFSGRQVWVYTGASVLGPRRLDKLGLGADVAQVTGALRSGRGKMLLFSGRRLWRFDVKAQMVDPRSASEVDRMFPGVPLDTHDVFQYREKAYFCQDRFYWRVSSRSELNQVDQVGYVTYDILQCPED
Sequence of human Phosphoinositide 3-kinase alpha (PI3Ka), PIK3CA (gene 5290) (P42336 whole entry, looked up): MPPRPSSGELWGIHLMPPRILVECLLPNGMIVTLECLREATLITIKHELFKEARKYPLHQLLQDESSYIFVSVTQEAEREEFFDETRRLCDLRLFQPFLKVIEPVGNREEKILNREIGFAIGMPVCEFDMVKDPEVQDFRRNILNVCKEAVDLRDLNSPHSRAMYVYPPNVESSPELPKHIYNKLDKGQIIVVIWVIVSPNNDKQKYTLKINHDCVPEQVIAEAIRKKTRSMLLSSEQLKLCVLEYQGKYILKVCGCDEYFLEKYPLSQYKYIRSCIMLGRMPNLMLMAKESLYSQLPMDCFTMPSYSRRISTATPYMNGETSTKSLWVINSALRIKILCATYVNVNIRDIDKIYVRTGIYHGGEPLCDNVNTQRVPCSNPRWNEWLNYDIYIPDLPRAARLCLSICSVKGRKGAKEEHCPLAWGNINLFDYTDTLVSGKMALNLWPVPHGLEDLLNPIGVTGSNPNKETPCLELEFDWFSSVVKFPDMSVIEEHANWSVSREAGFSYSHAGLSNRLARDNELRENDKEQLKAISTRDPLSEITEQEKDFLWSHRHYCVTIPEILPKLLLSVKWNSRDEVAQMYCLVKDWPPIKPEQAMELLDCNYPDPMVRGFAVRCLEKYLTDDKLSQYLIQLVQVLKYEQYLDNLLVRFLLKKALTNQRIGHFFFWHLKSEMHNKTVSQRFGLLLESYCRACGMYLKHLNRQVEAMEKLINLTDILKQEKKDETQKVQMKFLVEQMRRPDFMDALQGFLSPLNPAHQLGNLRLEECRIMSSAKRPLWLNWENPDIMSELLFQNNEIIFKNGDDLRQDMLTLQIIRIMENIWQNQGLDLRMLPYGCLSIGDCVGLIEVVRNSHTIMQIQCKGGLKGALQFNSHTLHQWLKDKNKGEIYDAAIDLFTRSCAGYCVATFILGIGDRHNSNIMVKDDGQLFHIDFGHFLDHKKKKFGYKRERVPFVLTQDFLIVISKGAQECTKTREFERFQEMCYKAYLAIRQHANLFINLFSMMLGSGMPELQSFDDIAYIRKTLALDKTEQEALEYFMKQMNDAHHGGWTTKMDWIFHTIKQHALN
Sequence of D(1A) dopamine receptor (Homo sapiens) (P21728 whole entry, looked up): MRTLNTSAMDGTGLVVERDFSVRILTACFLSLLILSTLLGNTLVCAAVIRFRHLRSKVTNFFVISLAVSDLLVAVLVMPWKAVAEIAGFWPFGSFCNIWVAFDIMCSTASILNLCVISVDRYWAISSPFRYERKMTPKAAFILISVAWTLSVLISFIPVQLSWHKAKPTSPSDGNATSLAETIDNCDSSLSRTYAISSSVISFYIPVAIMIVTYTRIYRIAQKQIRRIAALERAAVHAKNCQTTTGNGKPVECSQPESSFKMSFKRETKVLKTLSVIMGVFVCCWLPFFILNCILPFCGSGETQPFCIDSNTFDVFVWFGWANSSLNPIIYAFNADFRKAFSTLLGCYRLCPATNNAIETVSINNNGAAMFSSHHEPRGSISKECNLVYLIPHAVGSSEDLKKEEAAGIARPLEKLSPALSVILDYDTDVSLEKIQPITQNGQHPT
Sequence of human CYP2D6, CYP2D6 (gene 1565) (P10635 whole entry, looked up): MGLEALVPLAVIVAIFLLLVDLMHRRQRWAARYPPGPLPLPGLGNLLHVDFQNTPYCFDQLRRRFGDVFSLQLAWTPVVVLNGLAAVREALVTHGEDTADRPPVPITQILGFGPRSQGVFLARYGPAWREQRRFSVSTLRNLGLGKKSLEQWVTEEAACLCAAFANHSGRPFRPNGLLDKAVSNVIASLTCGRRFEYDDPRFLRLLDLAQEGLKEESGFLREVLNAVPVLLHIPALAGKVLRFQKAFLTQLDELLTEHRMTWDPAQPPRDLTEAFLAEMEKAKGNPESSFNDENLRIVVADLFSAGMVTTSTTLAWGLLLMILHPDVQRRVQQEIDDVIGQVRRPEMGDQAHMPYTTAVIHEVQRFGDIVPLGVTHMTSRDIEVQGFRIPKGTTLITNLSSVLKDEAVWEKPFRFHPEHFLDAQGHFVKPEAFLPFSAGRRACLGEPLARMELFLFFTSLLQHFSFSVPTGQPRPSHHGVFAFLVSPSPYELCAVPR
Sequence of human Dual Specificity Protein Phosphatase 3 (DUSP3), DUSP3 (gene 1845) (P51452 whole entry, looked up): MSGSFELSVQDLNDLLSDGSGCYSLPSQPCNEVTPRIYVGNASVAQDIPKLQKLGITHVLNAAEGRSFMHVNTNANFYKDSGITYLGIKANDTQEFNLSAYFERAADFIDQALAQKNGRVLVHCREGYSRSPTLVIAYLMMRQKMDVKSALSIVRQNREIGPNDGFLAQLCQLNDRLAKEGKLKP

Q: What does the source list for `CCC(CC)C(=O)O`?
A: AC50 [1]: 4.56 µM (active); outcome [2]: inactive

Q: What does the source list for `C/C=C\C/C=C/CCCCCCCCOC(C)=O`?
A: AC50 [3]: 3.9 µM (active); AC50 [4]: 65 nM (active); outcome [1]: inactive; AC50 [5]: 13.7 µM (active); AC50 [6]: 25 µM (active)

Q: What does the source list for `C#CC1(O)CC[C@H]2[C@@H]3CCC4=CCCC[C@@H]4[C@H]3CC[C@@]21C` (stereo partly drawn)?
A: AC50 [4]: 32 nM (active); AC50 [6]: 43.8 µM (active); outcome [7]: inactive; outcome [2]: inactive

Q: Which results are given for `CC(CC=O)CCCC(C)(C)O` (stereo not drawn)?
A: outcome [8]: inactive; outcome [6]: inactive

Q: Which AC50 [9] does the source give for `CCCCCCCCCCCCCCCC[N+](C)(C)CC` here?
A: The AC50 was 536 nM (active).

Q: What about the AC50 [4] of the same compound?
A: Its AC50 is 2310 nM (active).

Q: What about the AC50 [10] of the same compound?
A: The AC50 was 6.41 µM (active).

Q: What about the AC50 [11] of the same compound?
A: Its AC50 is 20.8 µM (active).

Q: And the outcome [1]?
A: Its outcome is “inactive”.

Q: What about the outcome [5] of the same compound?
A: The outcome was “inactive”.

Q: And the outcome [12]?
A: The outcome was “inactive”.

Q: And the AC50 [13]?
A: The AC50 was 1.95 µM (active).

Q: And the outcome [14]?
A: The outcome was “inactive”.

Q: What about the AC50 [15] of the same compound?
A: Its AC50 is 44.2 µM (active).

Q: And the AC50 [2]?
A: Its AC50 is 1.95 µM (active).

Q: What about the AC50 [16] of the same compound?
A: The AC50 was 395 nM (active).

Q: What about the AC50 [17] of the same compound?
A: The AC50 was 1.78 µM (active).

Q: Which AC50 [1] does the source give for `CNC(=S)N(C)C` here?
A: The AC50 was 18.6 µM (active).

Q: What about the AC50 [5] of the same compound?
A: The AC50 was 1.04 µM (active).

Q: And the outcome [13]?
A: The outcome was “inactive”.

Q: What about the outcome [14] of the same compound?
A: The outcome was “inactive”.

Q: Which results are given for `COc1ccc2nc(N)sc2c1`?
A: AC50 [4]: 319 nM (active); AC50 [6]: 14.9 µM (active)

Q: Which outcome [1] does the source give for `Cc1cc(C)c(C)c(C)c1` here?
A: Its outcome is “inactive”.

Q: What about the outcome [13] of the same compound?
A: Its outcome is “inactive”.

Q: Which outcome [8] does the source give for `CC(=O)[C@H]1[C@H](C#N)C[C@H]2[C@@H]3CC=C4C[C@@H](O)CC[C@]4(C)[C@H]3CC[C@@]21C` here?
A: The outcome was “inactive”.

Q: Which results are given for `CCCCC/C=C\C/C=C\CCCCCCCC(=O)OC`?
A: AC50 [4]: 6470 nM (active); AC50 [18]: 6.61 µM (active); AC50 [2]: 45.1 µM (active)

Q: With `CCCCC(CC)COC(=O)c1ccccc1O` (stereo not drawn) as the compound, how does the AC50 [10] read?
A: Its AC50 is 11.1 µM (active).

Q: With `CCCCCCCC/C=C\CCCCCCCC(=O)O` as the compound, how does the outcome [8] read?
A: The outcome was “inactive”.

Q: How did the AC50 [9] turn out when `O=Nc1ccc(O)cc1` was run?
A: Its AC50 is 3790 nM (active).

Q: And the AC50 [18]?
A: Its AC50 is 13.5 µM (active).

Q: What about the outcome [12] of the same compound?
A: The outcome was “inactive”.
